CYP2C9 act: CYP2C9 (human) activation | P11712 | activation factor at 5 µM | recombinant CYP2C9, luciferin-H conversion, luminescence; active compounds read high; factor 1 = untreated enzyme, 0 = blocked | AID 1024 | 1.4% of 96,000 active;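 active = activation factor of 2 or more for CYP2C9 at a 5 µM dose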;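 note: 0 = sulfaphenazole-blocked wells and 1 = vehicle-only wells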
hDAT+cocaine: changed human dopamine transporter uptake under cocaine IC80. Q01959. LLC-PK1 hDAT cells, [14C]-dopamine uptake with cocaine IC80; actives deviate in either direction. B-score at 10 µM. 1.3% of 110,000 active;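 active = Z score or B-score, a plate-position-corrected score, falls beyond the plate's 99.7% confidence bounds, in either direction; inactive = both scores lie inside the 99.7% bounds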;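 note: scored against the spread of the other compound wells on the same plate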
CYP2C19 inh: blocks human cytochrome P450 2C19. P33261. CYP2C19 Supersomes, luciferin-H EGE luminescence, 30 min. inhibition, % at 5 µM. 21% of 96,000 active. AID 778;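 active = CYP2C19 inhibition above a set limit at 5 µM in the primary screen, cut at about 50% in these data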;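 note: plate controls were negative control wells for no effect and 2.5 mM tranylcypromine positive control for full effect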
D1 mod: allosteric modulators of human D1 dopamine receptor; 5.9% of 58,000 active; AID 641; B-score at 10 µM; P21728; HEK293 D1, CRE-luciferase, dopamine EC30 potentiation; actives deviate in either direction;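 active = luminescence count or its row- and column-corrected plate score outside the 99.7% band of the plate's sample wells, on either side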
Target sequence (P21728 whole entry, looked up): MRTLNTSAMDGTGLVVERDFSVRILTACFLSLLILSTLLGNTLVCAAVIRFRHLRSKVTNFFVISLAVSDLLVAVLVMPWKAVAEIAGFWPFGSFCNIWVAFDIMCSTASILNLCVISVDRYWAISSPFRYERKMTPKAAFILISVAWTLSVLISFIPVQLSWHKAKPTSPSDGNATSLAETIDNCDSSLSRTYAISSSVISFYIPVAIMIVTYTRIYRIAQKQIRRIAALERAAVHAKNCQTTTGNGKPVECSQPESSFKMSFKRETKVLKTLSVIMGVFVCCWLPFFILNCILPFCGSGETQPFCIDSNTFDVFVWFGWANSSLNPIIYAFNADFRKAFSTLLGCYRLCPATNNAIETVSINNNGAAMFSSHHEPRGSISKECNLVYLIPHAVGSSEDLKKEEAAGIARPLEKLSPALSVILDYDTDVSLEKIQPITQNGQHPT
CYP2C9 inh: human CYP2C9 inhibition; CYP2C9 Supersomes, luciferin-H conversion, luminescence; inhibition, % at 5 µM; 20% of 96,000 active;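 active = blocking of liver enzyme CYP2C9 beyond about 50% at 5 µM, limit read from the data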
CYP2C19 act: activators of human cytochrome P450 2C19; activation factor at 5 µM; recombinant CYP2C19, luciferin-H EGE luminescence; active compounds read high; 0 = fully inhibited enzyme, 1 = untreated enzyme; P33261; AID 1025; 96,000 tested, under 10 active;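 active = activation factor of at least 2 at 5 µM in the primary screen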;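 note: 0 = wells with 2.5 mM tranylcypromine and 1 = vehicle-only wells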
* = called active by the depositor; · = no result shown. The list is not random: actives were taken first. Their share in the collection is about 28%.

SMILES	CYP2C9 act	hDAT+cocaine	CYP2C19 inh	D1 mod	CYP2C9 inh	CYP2C19 act
CCOc1cc2c3c(c1)C1(C(=O)N3C(C)(C)C=C2C)C(C#N)=C(N)Oc2cc(O)ccc21 (stereo not drawn)	0.4	-0.26	35	-0.06	56*	0.7
COc1ccc(C(=O)N/C(=C\c2cccc3ccccc23)C(=O)NCCc2c[nH]c3ccccc23)cc1OC	0.3	0.12	50*	·	65*	0.5
NC(=O)c1sc2nc3c(c(-c4ccc(Cl)cc4)c2c1N)CCCC3	0.8	0.61	-3	·	17	1
CCOc1ccccc1C1C(C#N)=C(N)SC(N)=C1C#N	1.1	·	52*	-0.089	-7	0.5
CC(C)OC(=O)CSc1nc(N)c(C#N)c(-c2ccco2)c1C#N	0.9	0.73	-9	·	9	1.1
C=CCN1C(=O)C(O)(CC(=O)c2ccco2)c2cc(Br)ccc21 (stereo not drawn)	·	-1.7	·	·	·	·
O=C1/C(=C/c2cccnc2)Sc2ccccc21	0.3	-0.25	78*	·	66*	0.2
O=C(c1cc(-c2ccccc2)nc2ccccc12)N1CCN(c2ccccn2)CC1	0.5	0.39	37	-2.7	52*	0.6
O=C(O)C1C2C=CC(C2)C1C(=O)NCc1cccnc1 (stereo not drawn)	·	-0.006	·	·	·	·
CCn1c(=O)cc(SCC(=O)N2CCN(c3ccccn3)CC2)c2ccccc21	0.5	0.15	72*	·	51*	0.3
O=C(c1ccco1)N(Cc1cc2ccccc2[nH]c1=O)C1CCCCC1	0.5	1.6	13	-0.19	54*	0.9
CCCC/C=C/[C@H](c1ccccc1)[C@H](CO)Cc1cccnc1	·	-0.026	·	·	·	·
C=CCOC(=O)C1=C(C)Nc2nnnn2C1c1cccs1 (stereo not drawn)	0.7	-1.1	45	·	28	0.6
CC(C)C(=O)NCCc1nc(-c2ccc(Cl)cc2)no1	·	0.002	·	·	·	·
COC(=O)C1=C(N)Oc2cc(C)n(CCc3ccccc3)c(=O)c2C1c1cccnc1 (stereo not drawn)	0.1	1.2	92*	-1.5	85*	0.1
Cc1ccc(C(=O)NCCSC(C)(C)C)cc1	0.6	-1.2	68*	·	45	0.3
O=C1CC(C2CCCO2)C(=O)N1Cc1ccccc1 (stereo not drawn)	1	-0.74	47	-0.86	3	0.5
Cc1ccc(S(=O)(=O)CCc2ccccn2)cc1	1.2	-0.45	26	0.47	-16	0.7
N#Cc1ccc(-c2ccc(Cl)cc2)nc1SCC(=O)c1cccc(Cl)c1	0.9	1.3	3	·	12	1
Oc1c(C(Nc2nc3ccccc3s2)c2ccco2)ccc2cccnc12 (stereo not drawn)	0.3	0.42	34	0.14	73*	0.7
COc1ccc(NC(=O)C(C)N(c2ccc(C)cc2)S(C)(=O)=O)c(OC)c1 (stereo not drawn)	0.5	0.12	90*	-0.62	52*	0.1
N#Cc1ccccc1NC(=O)COC(=O)CSc1nc2ccccc2o1	0.7	-0.39	13	0.1	28	0.9
Cc1ccc(NC(=O)C2CCN(S(=O)(=O)c3cccc4cccnc34)CC2)nc1	1.5	-0.015	68*	0.52	-46	0.3
Cc1nc2ccccc2n1CCc1nc2c3ccccc3nc(SCC(=O)NCc3ccco3)n2n1	0.3	0.16	31	0.19	72*	0.7
CCS(=O)(=O)Nc1cccc(C2=NN(S(=O)(=O)c3ccccc3)C(c3cccs3)C2)c1 (stereo not drawn)	0.3	1.1	50*	·	67*	0.5
SMILES	CYP2C9 act	hDAT+cocaine	CYP2C19 inh	D1 mod	CYP2C9 inh	CYP2C19 act
CC1CC(=O)c2cnc(N3CCOCC3)nc2C1 (stereo not drawn)	1	0.54	-10	·	-2	1.1
CN(CC(=O)Nn1cnnc1)S(=O)(=O)c1ccc(Br)cc1	0.7	-0.96	83*	·	35	0.2
O=C(CSc1ncnc2c1oc1ccccc12)Nc1cccc(C(F)(F)F)c1	1	-0.43	-17	-0.94	4	1.2
COc1ccc(N2C(=O)C3CCCN3C2c2cccc(C)c2)cc1Cl (stereo not drawn)	0.6	-1.8	45	-0.73	43	0.5
O=C(Cc1ncc(C(F)(F)F)cc1Cl)N1CCN(c2cccc(Cl)c2)CC1	1.6	0.24	84*	·	-60	0.2
CCOC(=O)c1[nH]c(C)c(C(=O)OCCN2C(=O)c3ccccc3C2=O)c1C	0.2	0.02	67*	2.4	85*	0.3
CCOc1ccc(NC(=O)CSc2nc(C)c3c(c2C#N)CCCC3)cc1	1.1	1.4	4	·	-8	1
CC(=O)Nc1ccc(-n2c(C)nc(=O)c(-c3ccccc3)c2C)cc1	1.1	0.24	-7	-0.9	-13	1.1
CCN(CC)S(=O)(=O)c1ccc(C)c(C)c1	3.4*	-0.89	82*	·	-237	0.2
O=C1CC(Cc2ccc(Cl)cc2)C(=O)N1c1ccncc1 (stereo not drawn)	·	-1.2	·	·	·	·
CC(C)c1nnc(NC(=O)c2cccnc2)s1	0.9	-0.033	-7	·	8	1.1
CCOc1ccc(NC(=O)C(C)SC(N)=O)cc1 (stereo not drawn)	0.7	-0.15	19	-2.6*	28	0.8
O=C(NCc1cccs1)C1CCN(c2nccs2)CC1	0.4	-0.19	84*	·	56*	0.2
Cc1ccc(OCCN2CCCCCC2)c(C)c1	0.8	0.01	58*	·	15	0.4
CN1C(=O)/C(=C2/C=Cc3ccccc3N2CCCS(=O)(=O)O)SC1=S	0.5	-0.5	23	0.23	53*	0.8
COc1ccc(NC(=O)CN2CCN(C3c4ccccc4-c4ccccc43)CC2)c(OC)c1	0	0.21	88*	0.21	97*	0.1
COc1cc(/C=C/c2c([N+](=O)[O-])c(=O)n(C)c(=O)n2C)cc(OC)c1OC	0.8	-0.31	4	·	17	1
CC(CCc1ccccc1)NC(=O)C1CCN(S(=O)(=O)N2CCCCC2)CC1 (stereo not drawn)	0.8	-1.3	11	0.8	23	0.9
CC(O)CNc1nc2ccccc2n1-c1ncnc2sc3c(c12)CCC3 (stereo not drawn)	0.6	2.8*	38	0.44	44	0.6
O=C(NCCOC(=O)C1COc2ccccc2O1)c1cccnc1 (stereo not drawn)	0.9	-0.33	5	-0.31	12	1
O=c1[nH]c(NCc2ccco2)nnc1Cc1ccccc1Cl	2.5*	-0.94	-1	-0.13	-153	1
COc1cc(S(=O)(=O)N(Cc2ccc(C)cc2)Cc2ccco2)ccc1-n1cnnn1	0.5	0.03	64*	·	53*	0.4
CC(=O)c1ccc(NC(=O)Oc2ccccc2)cc1	0.6	0.89	54*	·	39	0.5

Bioassay records from PubChem BioAssay.
